CYP2C19 inhib – blocks human cytochrome P450 2C19; inhibition, % at 5 µM; CYP2C19 Supersomes, luciferin-H EGE luminescence, 30 min; 96,000 compounds, 21% hits;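 active = CYP2C19 inhibition above a set limit at 5 µM in the primary screen, cut at about 50% in these data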;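 also: plate controls were negative control wells for no effect and 2.5 mM tranylcypromine positive control for full effect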
CYP2C9 activ – activators of human CYP2C9; P11712; recombinant CYP2C9, luciferin-H conversion, luminescence; active compounds read high; factor 1 = untreated enzyme, 0 = blocked; activation factor at 5 µM; 96,000 compounds, 1.4% hits;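 active = activation factor of 2 or more for CYP2C9 at a 5 µM dose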;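 also: 0 = sulfaphenazole-blocked wells and 1 = vehicle-only wells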
Target sequence (P11712 whole entry, looked up): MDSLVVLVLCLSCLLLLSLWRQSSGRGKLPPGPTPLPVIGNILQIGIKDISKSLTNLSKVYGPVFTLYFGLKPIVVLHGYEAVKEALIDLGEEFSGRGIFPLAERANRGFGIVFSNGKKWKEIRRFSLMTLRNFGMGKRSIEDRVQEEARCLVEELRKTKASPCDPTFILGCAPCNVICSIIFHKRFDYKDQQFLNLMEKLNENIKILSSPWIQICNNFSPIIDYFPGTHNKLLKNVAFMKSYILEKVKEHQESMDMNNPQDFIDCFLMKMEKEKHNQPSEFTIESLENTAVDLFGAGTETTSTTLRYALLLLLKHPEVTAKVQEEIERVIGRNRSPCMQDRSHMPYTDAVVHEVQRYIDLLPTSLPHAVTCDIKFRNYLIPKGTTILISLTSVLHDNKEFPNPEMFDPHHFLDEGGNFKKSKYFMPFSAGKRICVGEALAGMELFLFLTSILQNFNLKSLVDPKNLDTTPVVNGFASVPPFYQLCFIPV
CYP2C9 inh – human CYP2C9 inhibition; P11712; CYP2C9 Supersomes, luciferin-H conversion, luminescence; inhibition, % at 5 µM; 96,000 compounds, 20% hits; AID 777;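 active = blocking of liver enzyme CYP2C9 beyond about 50% at 5 µM, limit read from the data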
PostGolgi ctrl – yeast control strain growth, post-Golgi counter-screen; AID 738; inhibition, % at 10 µM; efflux-deficient yeast background strain, growth absorbance A615, 16 h; 98,000 compounds, 5% hits
CYP2C19 activ – activators of human cytochrome P450 2C19; P33261; recombinant CYP2C19, luciferin-H EGE luminescence; active compounds read high; 0 = fully inhibited enzyme, 1 = untreated enzyme; activation factor at 5 µM; 96,000 tested, under 10 active;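 active = activation factor of at least 2 at 5 µM in the primary screen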;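 also: 0 = wells with 2.5 mM tranylcypromine and 1 = vehicle-only wells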
PostGolgi yeast – growth inhibition of a yeast mutant, post-Golgi transport screen. post-Golgi transport phenotypic cell assay. inhibition, % at 10 µM. 98,000 compounds, 0.9% hits. AID 739;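 also: yeast cells grown in 1536-well plates; yeast grown about 18 h at 30C before absorbance read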
Starred values were filed as active, the others as inactive; x = not tested or not shown. Sampled rows, rich in hits. Any-hit rate of the full collection: about 32%. Rule as the data show it, unless noted: active = inhibition above about 30%; inactive = the rest.

SMILES	CYP2C19 inhib	CYP2C9 activ	CYP2C9 inh	PostGolgi ctrl	CYP2C19 activ	PostGolgi yeast
O=C(O)CCCNS(=O)(=O)c1ccc(NCc2ccccc2)c(C(=O)O)c1	-19	1.1	-7	-9	1.2	14
COc1cccc(Oc2cn[nH]c2-c2ccc(O)cc2O)c1	98*	0	97*	16	0	-1
O=[N+]([O-])c1cc(S(=O)(=O)N2CCCC2)ccc1N/N=C/c1cccs1	11	0.9	11	3	0.9	1
Cn1c(Cc2csc(N)n2)nnc1SCC(=O)NCc1ccccc1	8	1	2	0	0.9	-1
COc1nc(OC/C(N)=N/O)nc(N2CCOCC2)n1	0	0.9	11	-5	1	4
O=C(Cc1cccs1)N1CCCC(c2nc3c(nnn3Cc3ccc(F)cc3)c(=O)[nH]2)C1 (centres undefined)	19	0.4	57*	9	0.8	-6
Cc1cc(C(=O)N2CCN(CCc3ccccc3)CC2)no1	42	0.9	6	-2	0.6	-1
COc1cc(-c2cc(OC)c3c(C)oc(C)c3c(=O)c2)ccc1O	42	0.1	94*	45*	0.6	7
N#CCSc1nccc(-c2cc(Cl)sc2Cl)n1	18	0.9	8	26	0.8	-4
CC1(C)Cc2c(cnn2-c2ccccc2)C(=O)/C1=N\NC(=O)c1ccccc1O	51*	0.8	24	27	0.5	2
O=C(Nc1c(F)cccc1F)c1ccc(-n2cncn2)nc1	93*	0.5	48	3	0.1	-1
O=C(Cc1cccs1)NCc1ccccc1	41	1	3	3	0.6	7
O=C(CSc1nnc(-c2cnccn2)n1Cc1ccco1)c1ccccc1	35	0.6	38	1	0.7	1
CCN(CC)S(=O)(=O)c1cc(C(=O)Nc2ccc(Cl)cn2)ccc1C	81*	0.2	80*	21	0.2	-1
NS(=O)(=O)c1ccc(NC(=O)CSc2nnc(-c3cnccn3)n2-c2ccccc2)cc1	-17	1.3	-26	2	1.2	21
COC(=O)c1cccc(C(=O)Nc2ccc(C)cc2Br)n1	22	0.5	54*	12	0.8	0
N#Cc1ccccc1NC(=O)CSc1nccn1CCc1ccccc1	59*	1.4	-40	4	0.4	-1
COC(=O)C1=C(C)N=C2SC(C#N)=C(N)N2C1c1cc(OC)c(OC)c(OC)c1 (centres undefined)	87*	0.1	93*	1	0.1	4
C=CCn1c(CNc2ccc(C)cc2)nnc1SCC(=O)N/N=C/c1ccc(O)cc1	14	1	-2	3	0.9	1
CC1=C(C(=O)Nc2ccccn2)C(c2ccc(N(C)C)cc2)n2ncnc2N1 (centres undefined)	-3	0.9	9	22	1	13
COc1ccc2c3c(c(=O)oc2c1OCC(N)=O)CCCC3	11	2.5*	-145	12	0.9	8
Cc1nc2c(-c3ccc(F)cc3)c(C)nn2c(C)c1CCC(=O)N1CCOCC1	51*	0.6	38	6	0.5	2
CNc1nc(OCCNC(=O)Nc2ccccc2)nc(N2CCOCC2)n1	34	0.3	65*	9	0.7	-5
S=c1[nH]nc(-c2ccc3ccccc3n2)o1	17	0.5	53*	2	0.8	-2
COc1cc(C(=O)Nc2cccc(-c3nc4ccccc4o3)c2C)cc(OC)c1OC	45	0.7	31	12	0.5	-3
SMILES	CYP2C19 inhib	CYP2C9 activ	CYP2C9 inh	PostGolgi ctrl	CYP2C19 activ	PostGolgi yeast
COc1ccc(CN2CC34C=CC(O3)C(C(=O)O)C4C2=O)cc1 (centres undefined)	8	1	3	-2	0.9	-2
Cc1ccc(S(=O)(=O)N2CC3CCC2C3)cc1 (centres undefined)	65*	1.4	-36	6	0.4	21
Cc1ccccc1-c1nnc(SCc2ccc(F)cc2)o1	-2	0.9	5	35*	1	-2
O=C(CCC1N=C2c3ccccc3N=C(SCc3ccc(Cl)cc3)N2C1=O)NCc1ccco1 (centres undefined)	36	0.2	77*	3	0.6	2
O=S(=O)(Nc1cccc(-c2cn3cccnc3n2)c1)c1ccc(-c2ccccc2)cc1	81*	0	100*	20	0.2	19
O=C(CN(c1ccc(Cl)cc1)S(=O)(=O)c1ccccc1)N/N=C/c1ccco1	98*	0.2	82*	9	0	1
CCCCSC(=O)Nc1ccccc1	31	0.9	12	13	0.7	1
COc1ccc(C(C(=O)NC2CCCCC2)N(CC2CCCO2)C(=O)CNC(=O)c2ccco2)cc1 (centres undefined)	3	1.1	-12	4	1	-5
COc1ccc(C2CC(c3ccco3)n3ncnc3N2)cc1 (centres undefined)	x	x	x	2	x	2
Cc1ccccc1-n1nc2c(c1NC(=O)c1c(-c3ccccc3Cl)noc1C)CSC2	34	0.5	50*	3	0.7	8
Cc1ccc(NC(=O)CS(=O)CC(=O)NC(C)CCc2ccco2)cc1Cl (centres undefined)	34	0.8	16	47*	0.7	8
O=C(c1ccco1)N1CCN(c2ncnc3c2[nH]c2ccc(Br)cc23)CC1	96*	0.1	90*	19	0	11
CC(NC(=O)C1(C)CC1(Br)Br)C(C)(C)C (centres undefined)	6	1	-3	26	0.9	2
Cn1c(=O)c2c(=O)cc(NNC(=O)C(C)(C)C)[nH]c2n(C)c1=O	1	0.6	37	0	1	0
CCOC(=O)c1c2n(c3ccc(OC(C)=O)cc13)CCC2	-1	1.1	-13	2	1	-5
CC(=O)c1ccc2c3c(cccc13)CC2	4	3.6*	-259	15	1	9
CCN1C(=O)c2cccc3c(NC(=O)c4ccc(S(=O)(=O)N5CCOCC5)cc4)ccc1c23	38	0.3	74*	4	0.6	-1
O=C(CSc1ncnc2ccccc12)Nc1ccc(N2CCOCC2)cc1	-16	1	0	-6	1.2	4
COc1ccc(NC(=O)CSc2ncn[nH]2)c([N+](=O)[O-])c1	28	1	-1	1	0.7	2
COC(=O)C1=C(C)N(c2cccc(C)c2)C(=O)/C1=C\c1cccs1	48	0.5	50*	9	0.5	-6
CCOc1ccc(N(CC(=O)NCc2ccccc2OC)S(C)(=O)=O)cc1	21	0.9	14	6	0.8	-6
CCOC(=O)C1Cc2ccccc2CN1 (centres undefined)	-1	1	0	10	1	-8
COc1ccc(CCNC(=O)CN(c2ccc(OC)c(OC)c2)S(C)(=O)=O)cc1	38	0.2	80*	0	0.6	-5
S=c1[nH]nc(C2CC2)n1Cc1ccco1	2	1	4	9	1	-3
O=C(C1CC1)N1CCc2cc(Br)cc(S(=O)(=O)NCC3COc4ccccc4O3)c21 (centres undefined)	91*	0.4	59*	13	0.1	9
O=C(CCCCCn1c(=O)[nH]c2ccccc2c1=O)N1CCN(Cc2ccc3c(c2)OCO3)CC1	65*	0.2	80*	2	0.4	3
